mHTT CaM bind = disrupts binding of mutant huntingtin to calmodulin; actives 3.6% (n = 190,000); inhibition, % at 15 µM; AlphaScreen His-mHTT/GST-CaM binding, luminescence;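 further: 0% = both proteins with DMSO and 100% = one protein alone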
Pf apPOL inh = Pf-apPOL DNA polymerase inhibition. inhibition, % at 10 µM. actives 0.25% (n = 210,000). Recombinant Pf-apPOL, molecular beacon fluorescence, 1.5 h. AID 1794808
* marks the source's active call; other numbers are inactive results; x = no result shown. Shown are actives, neighbours in structure and some others; about 3.6% of the full set was active somewhere. No stated cut-off is given here; in the data, active means inhibition above about 50%; inactive means the rest.

SMILES | mHTT CaM bind | Pf apPOL inh
CN1/C(=C/c2cccc[n+]2CCO)Sc2ccccc21 | 8 | -1
CN(C)c1ccc(CCCNS(=O)(=O)c2ccc(Cl)s2)cc1 | 65* | -10
COc1ccc(-c2coc3c4c(ccc3c2=O)OCN(C2CCCCC2)C4)cc1 | 14 | -27
O=C(NC1CCN(c2nnc3ccc(Cl)cn23)CC1)c1ccc(N2CCCC2=O)cc1 | 4 | -2
CC(C)(C)c1cc(C(=O)Oc2cccnc2)cc(C(=O)Oc2cccnc2)c1 | x | 1
COc1cccc(C(O)CN2CCN(c3cccc(OC)c3)CC2)c1 (configuration not stated) | -4 | -2
CCc1cccc(NC(=O)COc2cc(C)nc(N3CCC(C)CC3)n2)c1 | -15 | -4
N#CC1=C(N)OC2=C(C(=O)CC(c3ccccc3)C2)C1c1ccc(-c2ccccc2)cc1 (configuration not stated) | 20 | -4
O=C(NCc1ccccc1)N1CCC(n2c(-c3ccoc3)nc3cccnc32)C1 (configuration not stated) | 8 | 1
COc1ccc(OC)c(NC(=O)c2c(NCc3cccc(OC)c3OC)sc3c2CCC3)c1 | 59* | -13
COc1ccc(OC)c(NC(=O)N2CC(C)Oc3ccc(C)cc32)c1 (configuration not stated) | 62* | -16
C/C=C/C=C/C(=O)Nc1c[nH]c(=O)[nH]c1=O | -2 | -3
COc1ccccc1/C=C/CN1CCN(c2ccc([N+](=O)[O-])cc2)CC1 | 53* | -3
CCC[C@H]1[C@@H](OC(=O)Oc2ccc([N+](=O)[O-])cc2)CC[C@@]23CCCN2C(=O)CCC[C@@H]13 | 58* | 0
COc1ccc(NC(c2ccccc2)c2ccncc2)cc1 (configuration not stated) | 3 | -3
CC1=C(Br)C(=O)c2ccccc2C1=O | 17 | -4
COc1cc(/C=C2/SC(c3ccc(C)cc3)=NC2=O)cc(OC)c1O | 42 | 5
Cc1ccccc1NC(=O)C1CC(=O)N(CCc2c[nH]c3ccc(F)cc23)C1 (configuration not stated) | 9 | 2
O=C(Nc1nc(-c2ccco2)cs1)c1ccc(-n2cccn2)nn1 | 56* | 30
COc1ccc(-c2ncc(NC(=O)C(C)C)cn2)cc1 | -3 | 0
COc1ccc(-c2nc(C(=O)N3CCCC3)cs2)cc1 | -1 | -4
CCC(=O)Nc1cccc(-c2noc(C3CCCN(C(=O)c4cccc(OC)c4)C3)n2)c1 (configuration not stated) | 8 | -4
O=C(C1CCN(Cc2ccc(OCc3ccccc3)cc2)CC1)N1CCN(c2ccccc2)CC1 | 63* | -7
Cc1ccc2c(C(=O)NCc3ccccc3C)cc(NC(=O)C(C)C)cc2n1 | 54* | 3
COC(=O)c1ccc(C)cc1NC(=O)N1CCc2cn(C)c3cccc(c23)C1 | -2 | -2
SMILES | mHTT CaM bind | Pf apPOL inh
COc1ccc(-c2c(C)oc3cc(OC(=O)C(C)C)ccc3c2=O)cc1OC | 84* | -7
O=S(=O)(N(Cc1ccccc1)[C@H](CO)Cc1ccccc1)N(Cc1ccccc1)[C@H](CO)Cc1ccccc1 | 0 | -2
FC(F)(F)COc1nc(Cl)nc(Nc2ccccc2)n1 | 86* | -4
Cc1cccc(C2=NN(c3ccccc3)[C@H](CO)[C@H]2C)c1 | -5 | -4
CN1CCCN(C(=O)c2cc3c(s2)CCN(C(=O)c2ccc(Cl)cc2)C3)CC1 | 9 | -2
COc1ccccc1C1Oc2ccccc2C2=C1C(c1ccc(C)cc1)n1ncnc1N2 (configuration not stated) | 15 | -1
COC(=O)[C@H](C(C)C)N(CCCc1cn(Cc2ccc(C)cc2)nn1)S(=O)(=O)c1ccccc1Br | 93* | -1
COc1ccccc1C=C1Oc2c(ccc3c2CN(Cc2ccccn2)CO3)C1=O | -2 | -35
Cc1nn(-c2nc(C)c(C)c(=O)[nH]2)c(C)c1CCC(=O)NCc1cc(-c2ccccc2)on1 | -5 | -1
COc1ccc(C(=O)Nc2ccc(N3CCCC3)cc2)cc1 | 99* | 1
Cc1ccc(NC(=O)C2CCN(c3cc(Br)ccc3C)C2=O)cc1C (configuration not stated) | 74* | 4
O=c1cc(-c2ccccc2Cl)oc2ccc([N+](=O)[O-])c(O)c12 | 5 | -5
COc1ccc([C@H]2C[C@@H](n3cc(-c4ccc(F)cc4)nn3)[C@H](O)CN2CC2CCCCC2)cc1 | -7 | -3
COc1ccc(C(Nc2ccccn2)c2ccc3ccc(C)nc3c2O)cc1C (configuration not stated) | 81* | -6
Fc1ccc(Oc2ccc(-c3noc(-c4ccccn4)n3)cc2)cc1 | 1 | 1
Cc1ccc([C@H]2C[C@H](O)[C@@H](n3cc(-c4ccc(F)cc4)nn3)CN2C(=O)C2CCCCC2)cc1 | 74* | 0
CCSc1nnc2c(n1)OC(c1ccco1)N(C(=O)CC)c1ccccc1-2 (configuration not stated) | 6 | -16
Fc1ccc(C2=Nc3ccc(F)cc3NC(c3ccccc3)=N2)cc1 | 7 | -3
Cc1nc2c(C(=O)NCCc3ccccc3)c[nH]n2c(=O)c1Cc1ccc(Cl)cc1 | 68* | -5
COc1ccc(-c2c(Cc3ccccc3)[nH]n3c(=O)cc(-c4ccc([N+](=O)[O-])cc4)nc23)cc1 | 9 | -1
Cc1ccc2ccc(C(Nc3ccccn3)c3ccc(F)cc3)c(O)c2n1 (configuration not stated) | 70* | -10
O=c1c2ccccc2cnn1Cc1ccon1 | -5 | x
O=C1NC(=Nc2ccccc2Cl)S/C1=C/c1cccc(C(=O)O)c1 | 4 | -7
Cc1ccc(I)cc1S(=O)(=O)n1nnc2ccccc21 | 2 | -2
C=CCOc1ccc(/C=C2\SC(=N)N(c3nccs3)C2=O)cc1OCC | 74* | -79
SMILES | mHTT CaM bind | Pf apPOL inh
CCS(=O)(=O)N1CCCc2ccc(NC(=O)c3cccs3)cc21 | -11 | -12
Cc1oc(C2CCN(C(=O)Cc3ccccc3F)CC2)nc1C(=O)N1CCOCC1 | 9 | -1
CC1=NN(c2cccc(C(=O)O)c2)C(=O)/C1=C/c1ccc(-c2ccc(Br)cc2)o1 | 61* | 7
O=c1oc(-c2ccccc2Cl)nc2c1cnn2-c1ccccc1 | 90* | -3
CCN1CCn2cc(C(=O)N3CCN(c4ccccc4Cl)CC3)nc2C1 | 15 | -3
O=C(NCCNc1ccc(Nc2ccccn2)nn1)c1ncccn1 | 100* | -1
CCSc1ccccc1C(=O)N1CCN(CC(O)c2cccs2)CC1 (configuration not stated) | -12 | -3
COCOCCn1cc(CN2CCS(=O)(=O)N(Cc3ccc(-c4ccc(C)cc4)cc3)C(C(C)C)C2=O)nn1 (configuration not stated) | 10 | -12
CN1CCC2(CC1)N=C(c1cc(Cl)ccc1O)CC(c1ccccc1O)N2 (configuration not stated) | 45 | -3
O=C1c2cccc(N3CCCC3)c2C(=O)c2cccc(Cl)c21 | 65* | 4
CCN1c2ccccc2C(=O)NC12CCN(C(=O)NCc1ccc(F)cc1)CC2 | 1 | -10
O=C(Nc1ccc2c(c1)OCO2)c1ccccc1Cl | -5 | -6
Clc1cccc(Cl)c1C=Cc1ccn[nH]1 | x | -9
COc1ccc(-c2nc(=O)c3ccccc3o2)cc1OC | x | -3
COCCN=C1Nc2ccccc2NC12CCCN(C(=O)c1n[nH]c3c1CCCC3)C2 (configuration not stated) | -2 | -2
COc1ccc(N=c2scc(-c3ccc(I)cc3)n2CCO)cc1 | 66* | -5
CCOC(=O)c1[nH]c(COC(C)=O)c(CC)c1C | 12 | x
